Tests used:
Experiment in all cases: DAPPL (digital affinity profiling via proximity ligation, sequencing); 10 mM Tris-HCl pH 7.5, 50 mM NaCl, 1 mM DTT, 4% glycerol, room temperature, 30 min; GST-TFs on glutathione beads, 16-mer random dsDNA library, 0.1% formaldehyde crosslink after washing; high values mean tight binding
Conditions in all cases: protein: recombinant; tags: N-terminal GST; dsDNA, one strand shown
FEV = molecular target: T1, FEV (Homo sapiens, UniProt Q99581 1-238)
T1 sequence: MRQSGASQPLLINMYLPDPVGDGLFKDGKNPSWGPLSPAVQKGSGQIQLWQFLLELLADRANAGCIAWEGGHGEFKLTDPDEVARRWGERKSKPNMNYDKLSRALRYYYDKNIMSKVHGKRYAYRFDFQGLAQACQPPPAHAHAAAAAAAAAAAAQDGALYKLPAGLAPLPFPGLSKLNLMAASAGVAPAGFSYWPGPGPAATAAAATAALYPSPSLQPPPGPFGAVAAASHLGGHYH
How it was run: (§1)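 After expression in yeast as GST fusions, human transcription factors were bound to glutathione beads, DNA-barcoded and mixed with a tag-only sample. The pools were incubated with 200 nmole of a 16-mer random double-stranded DNA library in Tris/NaCl/DTT/glycerol buffer (30 min, room temperature), washed and crosslinked with 0.1% formaldehyde. Proximity ligation with BsaI/T4 ligase ran for 1 h at 37 °C, before PCR amplification and sequencing on an Illumina NextSeq500. Binding signal is a hexamer's read frequency for a factor divided by its frequency for the tag-only sample.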

ETV5 = ETV5 (Homo sapiens, UniProt P41161 1-510)
How it was run: as §1

SPIC = molecular target: T2, SPIC (Homo sapiens, UniProt Q8N5J4 1-248)
T2 sequence: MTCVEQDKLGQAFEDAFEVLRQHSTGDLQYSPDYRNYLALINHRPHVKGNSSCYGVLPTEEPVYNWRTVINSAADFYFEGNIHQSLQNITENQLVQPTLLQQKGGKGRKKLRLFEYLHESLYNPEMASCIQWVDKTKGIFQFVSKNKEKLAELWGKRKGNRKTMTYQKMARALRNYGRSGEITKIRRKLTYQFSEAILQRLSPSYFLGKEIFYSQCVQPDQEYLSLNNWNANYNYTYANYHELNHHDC
How it was run: as §1

ELF4 = ELF4 (Homo sapiens, UniProt Q99607 1-663)
How it was run: as §1

ELK4 = molecular target: T3, ELK4 (Homo sapiens, UniProt P28324-2 1-405)
T3 sequence: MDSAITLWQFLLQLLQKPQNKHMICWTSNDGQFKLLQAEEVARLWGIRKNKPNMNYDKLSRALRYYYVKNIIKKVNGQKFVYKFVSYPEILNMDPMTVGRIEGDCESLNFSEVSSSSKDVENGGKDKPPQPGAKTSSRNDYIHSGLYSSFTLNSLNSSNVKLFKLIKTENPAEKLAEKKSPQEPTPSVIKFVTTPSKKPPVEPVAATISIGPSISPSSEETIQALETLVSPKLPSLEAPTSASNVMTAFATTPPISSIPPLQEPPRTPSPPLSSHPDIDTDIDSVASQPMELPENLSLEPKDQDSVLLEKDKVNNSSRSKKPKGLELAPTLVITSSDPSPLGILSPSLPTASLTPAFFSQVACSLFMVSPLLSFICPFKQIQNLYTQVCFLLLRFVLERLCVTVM
How it was run: as §1

ETV2 = molecular target: T4, ETV2 (Homo sapiens, UniProt O00321 1-342)
T4 sequence: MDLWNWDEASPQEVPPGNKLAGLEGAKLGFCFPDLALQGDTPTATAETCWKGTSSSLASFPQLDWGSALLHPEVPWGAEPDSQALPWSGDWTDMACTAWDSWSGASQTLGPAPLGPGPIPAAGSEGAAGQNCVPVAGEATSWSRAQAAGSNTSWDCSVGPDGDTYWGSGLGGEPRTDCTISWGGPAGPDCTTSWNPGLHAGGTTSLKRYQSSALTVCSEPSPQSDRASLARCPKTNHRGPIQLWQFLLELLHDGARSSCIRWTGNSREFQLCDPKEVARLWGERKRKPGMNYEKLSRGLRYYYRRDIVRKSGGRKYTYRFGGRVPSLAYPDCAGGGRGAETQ
How it was run: as §1

ELF3 = molecular target: T5, ELF3 (Homo sapiens, UniProt P78545 1-371)
T5 sequence: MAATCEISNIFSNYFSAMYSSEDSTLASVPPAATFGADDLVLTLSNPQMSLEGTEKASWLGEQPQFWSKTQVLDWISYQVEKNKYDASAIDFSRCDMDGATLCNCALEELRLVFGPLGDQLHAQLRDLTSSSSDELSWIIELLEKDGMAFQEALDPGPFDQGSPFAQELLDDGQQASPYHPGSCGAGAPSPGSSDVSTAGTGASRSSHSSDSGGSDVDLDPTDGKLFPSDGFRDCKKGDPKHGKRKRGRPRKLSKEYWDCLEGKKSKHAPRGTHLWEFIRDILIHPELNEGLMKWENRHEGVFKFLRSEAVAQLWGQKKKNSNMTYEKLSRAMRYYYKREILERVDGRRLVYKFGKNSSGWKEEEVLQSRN
How it was run: as §1

ETV1 = ETV1 (Homo sapiens, UniProt P50549 1-477)
How it was run: as §1

ERF = molecular target: T6, ERF (Homo sapiens, UniProt P50548 1-548)
T6 sequence: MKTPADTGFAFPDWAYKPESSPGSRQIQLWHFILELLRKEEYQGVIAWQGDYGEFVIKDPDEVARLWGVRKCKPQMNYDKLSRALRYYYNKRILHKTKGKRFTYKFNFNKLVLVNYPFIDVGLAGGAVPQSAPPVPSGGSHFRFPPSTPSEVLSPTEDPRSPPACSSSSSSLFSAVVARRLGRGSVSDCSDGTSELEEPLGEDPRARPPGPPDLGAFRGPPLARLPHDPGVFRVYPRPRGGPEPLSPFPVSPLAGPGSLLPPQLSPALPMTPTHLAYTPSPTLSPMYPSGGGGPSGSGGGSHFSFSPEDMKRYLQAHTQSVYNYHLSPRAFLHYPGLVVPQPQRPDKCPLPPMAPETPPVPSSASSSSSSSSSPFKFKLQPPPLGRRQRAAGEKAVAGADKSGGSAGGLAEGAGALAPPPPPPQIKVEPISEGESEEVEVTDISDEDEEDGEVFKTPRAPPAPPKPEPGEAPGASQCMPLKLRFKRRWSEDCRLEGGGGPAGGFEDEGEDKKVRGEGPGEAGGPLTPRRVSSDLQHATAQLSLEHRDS
How it was run: as §1

ETV3L = molecular target: T7, ETV3L (Homo sapiens, UniProt Q6ZN32 1-361)
T7 sequence: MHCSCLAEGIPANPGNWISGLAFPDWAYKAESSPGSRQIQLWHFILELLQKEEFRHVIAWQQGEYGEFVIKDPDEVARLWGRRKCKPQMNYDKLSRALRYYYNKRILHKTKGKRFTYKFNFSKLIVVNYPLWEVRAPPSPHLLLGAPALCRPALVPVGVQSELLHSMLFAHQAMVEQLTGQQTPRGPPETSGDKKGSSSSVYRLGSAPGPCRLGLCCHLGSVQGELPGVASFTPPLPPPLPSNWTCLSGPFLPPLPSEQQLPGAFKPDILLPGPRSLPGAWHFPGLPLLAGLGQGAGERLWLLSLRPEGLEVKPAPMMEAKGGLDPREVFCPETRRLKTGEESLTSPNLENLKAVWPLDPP
How it was run: as §1

ETS2 = molecular target: T8, ETS2 (Homo sapiens, UniProt P15036 1-469)
T8 sequence: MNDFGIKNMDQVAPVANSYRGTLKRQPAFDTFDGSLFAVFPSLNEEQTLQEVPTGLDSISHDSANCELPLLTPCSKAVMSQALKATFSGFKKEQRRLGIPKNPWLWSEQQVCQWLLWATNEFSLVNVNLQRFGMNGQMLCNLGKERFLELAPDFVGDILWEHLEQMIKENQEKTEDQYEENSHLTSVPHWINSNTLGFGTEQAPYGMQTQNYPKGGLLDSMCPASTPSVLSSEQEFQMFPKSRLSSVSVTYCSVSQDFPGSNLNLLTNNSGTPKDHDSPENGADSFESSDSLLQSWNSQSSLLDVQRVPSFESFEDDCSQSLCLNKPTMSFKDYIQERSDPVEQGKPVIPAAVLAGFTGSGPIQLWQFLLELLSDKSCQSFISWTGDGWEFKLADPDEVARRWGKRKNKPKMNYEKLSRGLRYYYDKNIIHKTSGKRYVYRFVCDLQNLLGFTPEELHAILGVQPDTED
How it was run: as §1

ELF5 = molecular target: T9, ELF5 (Homo sapiens, UniProt Q9UKW6-2 1-255)
T9 sequence: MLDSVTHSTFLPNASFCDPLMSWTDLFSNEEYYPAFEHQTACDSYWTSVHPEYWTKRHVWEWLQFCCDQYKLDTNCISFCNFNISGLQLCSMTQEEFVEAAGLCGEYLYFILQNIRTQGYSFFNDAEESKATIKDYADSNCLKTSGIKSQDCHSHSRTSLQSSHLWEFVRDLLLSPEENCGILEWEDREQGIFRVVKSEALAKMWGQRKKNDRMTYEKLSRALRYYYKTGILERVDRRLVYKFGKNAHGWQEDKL
How it was run: as §1

ETV3 = molecular target: T10, ETV3 (Homo sapiens, UniProt P41162-2 1-143)
T10 sequence: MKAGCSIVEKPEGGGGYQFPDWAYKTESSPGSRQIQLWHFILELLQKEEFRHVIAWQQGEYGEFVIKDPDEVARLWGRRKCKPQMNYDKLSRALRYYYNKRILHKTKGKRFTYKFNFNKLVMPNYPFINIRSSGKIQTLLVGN
How it was run: as §1

ETV6 = ETV6 (Homo sapiens, UniProt P41212 1-452)
How it was run: as §1

ETV7 = molecular target: T11, ETV7 (Homo sapiens, UniProt Q9Y603 1-341)
T11 sequence: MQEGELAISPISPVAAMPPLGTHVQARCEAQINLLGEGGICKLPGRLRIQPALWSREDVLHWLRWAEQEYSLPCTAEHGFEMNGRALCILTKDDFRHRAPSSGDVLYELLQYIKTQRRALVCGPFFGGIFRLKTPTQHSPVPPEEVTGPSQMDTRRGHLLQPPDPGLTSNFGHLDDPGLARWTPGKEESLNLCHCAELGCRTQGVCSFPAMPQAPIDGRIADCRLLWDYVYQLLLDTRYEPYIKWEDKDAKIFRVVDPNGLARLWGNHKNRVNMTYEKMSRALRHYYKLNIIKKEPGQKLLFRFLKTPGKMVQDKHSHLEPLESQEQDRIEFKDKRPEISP
How it was run: as §1

ETV5, sequence (P41161 whole entry): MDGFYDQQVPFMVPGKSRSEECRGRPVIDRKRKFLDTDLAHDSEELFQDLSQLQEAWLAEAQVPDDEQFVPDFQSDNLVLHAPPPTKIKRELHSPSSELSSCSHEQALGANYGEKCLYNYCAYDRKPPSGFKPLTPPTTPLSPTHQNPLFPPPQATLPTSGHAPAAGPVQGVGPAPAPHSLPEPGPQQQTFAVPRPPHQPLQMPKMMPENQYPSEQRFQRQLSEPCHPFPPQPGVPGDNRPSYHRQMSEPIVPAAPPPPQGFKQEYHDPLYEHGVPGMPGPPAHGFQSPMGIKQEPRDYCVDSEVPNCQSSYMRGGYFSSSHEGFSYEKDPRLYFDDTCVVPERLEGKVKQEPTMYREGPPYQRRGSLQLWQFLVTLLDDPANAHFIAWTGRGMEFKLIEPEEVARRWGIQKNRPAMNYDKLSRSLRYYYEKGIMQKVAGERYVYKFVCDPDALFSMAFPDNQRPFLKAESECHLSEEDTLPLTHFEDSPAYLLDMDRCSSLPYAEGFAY
ELF4, sequence (Q99607 whole entry): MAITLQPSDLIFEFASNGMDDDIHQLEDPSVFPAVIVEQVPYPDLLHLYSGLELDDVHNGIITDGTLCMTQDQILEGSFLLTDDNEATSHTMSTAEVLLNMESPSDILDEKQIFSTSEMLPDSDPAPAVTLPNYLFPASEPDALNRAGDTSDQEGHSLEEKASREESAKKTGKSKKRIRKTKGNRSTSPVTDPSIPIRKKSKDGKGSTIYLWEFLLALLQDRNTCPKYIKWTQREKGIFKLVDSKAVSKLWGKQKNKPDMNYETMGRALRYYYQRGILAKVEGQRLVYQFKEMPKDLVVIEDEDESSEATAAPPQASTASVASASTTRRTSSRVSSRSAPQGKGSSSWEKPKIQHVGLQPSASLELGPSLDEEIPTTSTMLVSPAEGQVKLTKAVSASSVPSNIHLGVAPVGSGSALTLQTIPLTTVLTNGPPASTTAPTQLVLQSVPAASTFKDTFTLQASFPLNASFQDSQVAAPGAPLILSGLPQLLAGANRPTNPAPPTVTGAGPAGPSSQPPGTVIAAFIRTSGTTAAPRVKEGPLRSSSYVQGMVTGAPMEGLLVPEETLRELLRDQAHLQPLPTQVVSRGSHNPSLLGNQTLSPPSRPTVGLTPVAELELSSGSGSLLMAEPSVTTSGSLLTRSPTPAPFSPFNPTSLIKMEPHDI
ETV6, sequence (P41212 whole entry): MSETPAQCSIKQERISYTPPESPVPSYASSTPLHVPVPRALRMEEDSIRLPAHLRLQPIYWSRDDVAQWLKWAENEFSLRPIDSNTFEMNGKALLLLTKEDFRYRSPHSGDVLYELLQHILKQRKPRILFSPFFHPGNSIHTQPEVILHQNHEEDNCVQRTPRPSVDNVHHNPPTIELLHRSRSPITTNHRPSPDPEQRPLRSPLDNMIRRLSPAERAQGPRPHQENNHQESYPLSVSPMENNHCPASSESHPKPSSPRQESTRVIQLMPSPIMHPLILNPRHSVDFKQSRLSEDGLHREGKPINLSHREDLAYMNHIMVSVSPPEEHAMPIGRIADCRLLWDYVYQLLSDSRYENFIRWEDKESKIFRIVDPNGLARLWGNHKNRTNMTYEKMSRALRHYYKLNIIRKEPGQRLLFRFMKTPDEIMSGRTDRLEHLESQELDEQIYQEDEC
ETV1, sequence (P50549 whole entry): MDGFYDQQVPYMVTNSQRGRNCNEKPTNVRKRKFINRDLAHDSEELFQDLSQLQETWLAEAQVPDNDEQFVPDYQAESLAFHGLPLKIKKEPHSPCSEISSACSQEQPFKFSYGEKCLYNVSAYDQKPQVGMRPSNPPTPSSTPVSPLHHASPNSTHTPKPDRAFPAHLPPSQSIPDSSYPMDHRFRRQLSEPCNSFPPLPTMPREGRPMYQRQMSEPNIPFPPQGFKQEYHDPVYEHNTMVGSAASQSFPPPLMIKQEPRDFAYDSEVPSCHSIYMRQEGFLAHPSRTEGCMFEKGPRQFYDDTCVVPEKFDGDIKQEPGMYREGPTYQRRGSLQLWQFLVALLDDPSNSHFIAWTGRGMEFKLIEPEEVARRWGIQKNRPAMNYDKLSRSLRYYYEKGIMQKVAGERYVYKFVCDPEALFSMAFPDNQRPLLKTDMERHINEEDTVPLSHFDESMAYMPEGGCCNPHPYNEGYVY

Row | Sequence | binding signal (FEV) | binding signal (ETV5) | binding signal (SPIC) | binding signal (ELF4) | binding signal (ELK4) | binding signal (ETV2) | binding signal (ELF3) | binding signal (ETV1) | binding signal (ERF) | binding signal (ETV3L) | binding signal (ETS2) | binding signal (ELF5) | binding signal (ETV3) | binding signal (ETV6) | binding signal (ETV7)
1 | AACGCC | 1.11 fold enrichment (6-mer frequency, TF over GST control) | 1.07 fold enrichment (6-mer frequency, TF over GST control) | 1.03 fold enrichment (6-mer frequency, TF over GST control) | 1.15 fold enrichment (6-mer frequency, TF over GST control) | 1.2 fold enrichment (6-mer frequency, TF over GST control) | 1.08 fold enrichment (6-mer frequency, TF over GST control) | 1.08 fold enrichment (6-mer frequency, TF over GST control) | 1.1 fold enrichment (6-mer frequency, TF over GST control) | 1 fold enrichment (6-mer frequency, TF over GST control) | 1.11 fold enrichment (6-mer frequency, TF over GST control) | 1.06 fold enrichment (6-mer frequency, TF over GST control) | 1.01 fold enrichment (6-mer frequency, TF over GST control) | 1.06 fold enrichment (6-mer frequency, TF over GST control) | 1.19 fold enrichment (6-mer frequency, TF over GST control) | –
2 | GTCACT | 1.18 fold enrichment (6-mer frequency, TF over GST control) | 1.14 fold enrichment (6-mer frequency, TF over GST control) | 1.01 fold enrichment (6-mer frequency, TF over GST control) | 1.09 fold enrichment (6-mer frequency, TF over GST control) | 1.07 fold enrichment (6-mer frequency, TF over GST control) | 1.14 fold enrichment (6-mer frequency, TF over GST control) | 1.26 fold enrichment (6-mer frequency, TF over GST control) | – | 1.07 fold enrichment (6-mer frequency, TF over GST control) | 1.08 fold enrichment (6-mer frequency, TF over GST control) | 1.13 fold enrichment (6-mer frequency, TF over GST control) | 1.07 fold enrichment (6-mer frequency, TF over GST control) | 1.01 fold enrichment (6-mer frequency, TF over GST control) | – | 1.09 fold enrichment (6-mer frequency, TF over GST control)
3 | GCCCCC | 1.13 fold enrichment (6-mer frequency, TF over GST control) | 1.06 fold enrichment (6-mer frequency, TF over GST control) | 1.26 fold enrichment (6-mer frequency, TF over GST control) | 1.11 fold enrichment (6-mer frequency, TF over GST control) | 1.18 fold enrichment (6-mer frequency, TF over GST control) | 1.23 fold enrichment (6-mer frequency, TF over GST control) | 1.2 fold enrichment (6-mer frequency, TF over GST control) | 1.1 fold enrichment (6-mer frequency, TF over GST control) | 1.24 fold enrichment (6-mer frequency, TF over GST control) | 1.16 fold enrichment (6-mer frequency, TF over GST control) | 1.03 fold enrichment (6-mer frequency, TF over GST control) | 1.04 fold enrichment (6-mer frequency, TF over GST control) | 1.21 fold enrichment (6-mer frequency, TF over GST control) | 1.05 fold enrichment (6-mer frequency, TF over GST control) | –

Reference: publication PMC7862700, “An all-to-all approach to the identification of sequence-specific readers for epigenetic DNA modifications on cytosine”
